Results reported in PubChem BioAssay AID1159580 (chemical genetic matrix, 2015).
The campaign covered roughly 5,500 compounds. About 2,000 (36%) were called active. Roughly 18% stayed inconclusive and do not appear here. The list shows a part of the results. A number with no mark means an inactive call. No stated cut-off is given here; in the data, active means normalized growth mostly below about 0.91 (no sharp cut-off); inconclusive means no clear call, values can overlap the other calls; inactive means mostly above about 0.92.

Experiment: chemical genetic growth profiling, strain panel (AID 1159580);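 further: tested at 20 µM; growth read once vehicle control cultures reached saturation at 30 °C; 1 = growth at the plate median or of vehicle wells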
Details: growth OD

Question: For CC(CCC(=O)O)[C@H]1CCC2C3CC[C@@H]4CCCC[C@]4(C)C3CC[C@@]21C (some centres undefined), which normalized growth (S. cerevisiae deletion strains, locus YJR043C, strain POL32, stronger effect = lower value) is on record?
Answer: Its normalized growth is 1.02.

Question: And the normalized growth (S. cerevisiae deletion strains, locus YJR066W, strain TOR1, stronger effect = lower value)?
Answer: Its normalized growth is 1.06.

Question: And the normalized growth (S. cerevisiae deletion strains, locus YJR075W, strain HOC1, stronger effect = lower value)?
Answer: Its normalized growth is 0.999.

Question: What about the normalized growth (S. cerevisiae deletion strains, locus YKL009W, strain mrt4, stronger effect = lower value) of the same compound?
Answer: The normalized growth was 0.95.

Question: What about the normalized growth (S. cerevisiae deletion strains, locus YKL068W, stronger effect = lower value) of the same compound?
Answer: The normalized growth was 0.989.

Question: And the normalized growth (S. cerevisiae deletion strains, locus YKL085W, strain MDH1 (second series), stronger effect = lower value)?
Answer: Its normalized growth is 0.986.

Question: What about the normalized growth (S. cerevisiae deletion strains, locus YKL085W, strain MDH1, stronger effect = lower value) of the same compound?
Answer: Its normalized growth is 0.986.

Question: And the normalized growth (S. cerevisiae deletion strains, locus YKL160W, strain elf1, stronger effect = lower value)?
Answer: The normalized growth was 1.02.

Question: And the normalized growth (S. cerevisiae deletion strains, locus YKL190W, strain CNB1, stronger effect = lower value)?
Answer: Its normalized growth is 0.998.

Question: What about the normalized growth (S. cerevisiae deletion strains, locus YKR001C, strain vps1, stronger effect = lower value) of the same compound?
Answer: Its normalized growth is 0.998.

Question: And the normalized growth (S. cerevisiae deletion strains, locus YKR026C, strain gcn3, stronger effect = lower value)?
Answer: The normalized growth was 1.01.

Question: And the normalized growth (S. cerevisiae deletion strains, locus YKR091W, strain srl3, stronger effect = lower value)?
Answer: Its normalized growth is 1.

Question: And the normalized growth (S. cerevisiae deletion strains, locus YLL001W, strain dnm1, stronger effect = lower value)?
Answer: The normalized growth was 1.01.

Question: What about the normalized growth (S. cerevisiae deletion strains, locus YLL026W, stronger effect = lower value) of the same compound?
Answer: Its normalized growth is 0.988.

Question: And the normalized growth (S. cerevisiae deletion strains, locus YLL041C, strain sdh2, stronger effect = lower value)?
Answer: The normalized growth was 1.

Question: What about the normalized growth (S. cerevisiae deletion strains, locus YLR027C, strain aat2, stronger effect = lower value) of the same compound?
Answer: The normalized growth was 0.995.

Question: What about the normalized growth (S. cerevisiae deletion strains, locus YLR039C, strain RIC1, stronger effect = lower value) of the same compound?
Answer: The normalized growth was 1.05.

Question: What about the normalized growth (S. cerevisiae deletion strains, locus YLR058C, strain SHM2, stronger effect = lower value) of the same compound?
Answer: The normalized growth was 0.999.

Question: And the normalized growth (S. cerevisiae deletion strains, locus YLR102C, strain apc9, stronger effect = lower value)?
Answer: Its normalized growth is 0.984.

Question: And the normalized growth (S. cerevisiae deletion strains, locus YLR113W, strain HOG1, stronger effect = lower value)?
Answer: The normalized growth was 0.977.

Question: And the normalized growth (S. cerevisiae deletion strains, locus YLR221C, strain rsa3, stronger effect = lower value)?
Answer: The normalized growth was 1.02.

Question: And the normalized growth (S. cerevisiae deletion strains, locus YLR258W, strain gsy2, stronger effect = lower value)?
Answer: Its normalized growth is 1.

Question: What about the normalized growth (S. cerevisiae deletion strains, locus YLR262C, strain YPT6 (second series), stronger effect = lower value) of the same compound?
Answer: Its normalized growth is 1.05.

Question: And the normalized growth (S. cerevisiae deletion strains, locus YLR262C, strain YPT6, stronger effect = lower value)?
Answer: Its normalized growth is 1.1.

Question: And the normalized growth (S. cerevisiae deletion strains, locus YLR268W, strain sec22, stronger effect = lower value)?
Answer: Its normalized growth is 0.979.

Question: What about the normalized growth (S. cerevisiae deletion strains, locus YLR320W, strain mms22, stronger effect = lower value) of the same compound?
Answer: The normalized growth was 1.05.

Question: And the normalized growth (S. cerevisiae deletion strains, locus YLR330W, strain CHS5, stronger effect = lower value)?
Answer: Its normalized growth is 0.999.

Question: What about the normalized growth (S. cerevisiae deletion strains, locus YLR342W, strain FKS1 (second series), stronger effect = lower value) of the same compound?
Answer: Its normalized growth is 0.956.

Question: And the normalized growth (S. cerevisiae deletion strains, locus YLR342W, strain FKS1, stronger effect = lower value)?
Answer: The normalized growth was 1.04.

Question: What about the normalized growth (S. cerevisiae deletion strains, locus YLR357W, strain rsc2, stronger effect = lower value) of the same compound?
Answer: Its normalized growth is 0.997.

Question: What about the normalized growth (S. cerevisiae deletion strains, locus YLR370C, strain arc18, stronger effect = lower value) of the same compound?
Answer: The normalized growth was 1.01.

Question: And the normalized growth (S. cerevisiae deletion strains, locus YLR371W, strain rom2, stronger effect = lower value)?
Answer: Its normalized growth is 0.986.

Question: What about the normalized growth (S. cerevisiae deletion strains, locus YLR384C, strain iki3, stronger effect = lower value) of the same compound?
Answer: The normalized growth was 1.

Question: What about the normalized growth (S. cerevisiae deletion strains, locus YLR418C, strain cdc73, stronger effect = lower value) of the same compound?
Answer: Its normalized growth is 0.975.

Question: And the normalized growth (S. cerevisiae deletion strains, locus YML016C, strain PPZ1, stronger effect = lower value)?
Answer: Its normalized growth is 1.

Question: And the normalized growth (S. cerevisiae deletion strains, locus YML032C, strain rad52, stronger effect = lower value)?
Answer: The normalized growth was 0.992.

Question: And the normalized growth (S. cerevisiae deletion strains, locus YML120C, strain ndi1, stronger effect = lower value)?
Answer: Its normalized growth is 1.01.

Question: What about the normalized growth (S. cerevisiae deletion strains, locus YML124C, strain tub3, stronger effect = lower value) of the same compound?
Answer: Its normalized growth is 0.988.

Question: And the normalized growth (S. cerevisiae deletion strains, locus YMR058W, strain fet3, stronger effect = lower value)?
Answer: Its normalized growth is 1.01.

Question: And the normalized growth (S. cerevisiae deletion strains, locus YMR078C, strain ctf18, stronger effect = lower value)?
Answer: The normalized growth was 1.

Question: What about the normalized growth (S. cerevisiae deletion strains, locus YMR125W, strain sto1, stronger effect = lower value) of the same compound?
Answer: The normalized growth was 1.02.

Question: And the normalized growth (S. cerevisiae deletion strains, locus YMR129W, stronger effect = lower value)?
Answer: Its normalized growth is 1.

Question: What about the normalized growth (S. cerevisiae deletion strains, locus YMR205C, strain PFK2, stronger effect = lower value) of the same compound?
Answer: The normalized growth was 1.03.

Question: What about the normalized growth (S. cerevisiae deletion strains, locus YMR223W, strain ubp8, stronger effect = lower value) of the same compound?
Answer: Its normalized growth is 0.994.

Question: What about the normalized growth (S. cerevisiae deletion strains, locus YMR231W, strain pep5, stronger effect = lower value) of the same compound?
Answer: Its normalized growth is 0.998.

Question: And the normalized growth (S. cerevisiae deletion strains, locus YMR307W, strain GAS1, stronger effect = lower value)?
Answer: The normalized growth was 0.985.

Question: What about the normalized growth (S. cerevisiae deletion strains, locus YNL067W, strain RPL9B, stronger effect = lower value) of the same compound?
Answer: Its normalized growth is 1.02.

Question: What about the normalized growth (S. cerevisiae deletion strains, locus YNL071W, strain lat1, stronger effect = lower value) of the same compound?
Answer: Its normalized growth is 1.01.

Question: What about the normalized growth (S. cerevisiae deletion strains, locus YNL183C, strain NPR1, stronger effect = lower value) of the same compound?
Answer: The normalized growth was 1.11 [resistant] (active).

Question: And the normalized growth (S. cerevisiae deletion strains, locus YNL209W, strain ssb2, stronger effect = lower value)?
Answer: The normalized growth was 1.02.

Question: What about the normalized growth (S. cerevisiae deletion strains, locus YNL233W, strain BNI4, stronger effect = lower value) of the same compound?
Answer: Its normalized growth is 1.01.

Question: And the normalized growth (S. cerevisiae deletion strains, locus YNL248C, strain rpa49, stronger effect = lower value)?
Answer: The normalized growth was 1.01.

Question: And the normalized growth (S. cerevisiae deletion strains, locus YNL250W, strain rad50, stronger effect = lower value)?
Answer: Its normalized growth is 0.982.

Question: And the normalized growth (S. cerevisiae deletion strains, locus YNL271C, strain bni1, stronger effect = lower value)?
Answer: The normalized growth was 0.986.

Question: And the normalized growth (S. cerevisiae deletion strains, locus YNL298W, strain CLA4, stronger effect = lower value)?
Answer: The normalized growth was 0.981.

Question: And the normalized growth (S. cerevisiae deletion strains, locus YNL307C, strain MCK1, stronger effect = lower value)?
Answer: Its normalized growth is 0.987.

Question: What about the normalized growth (S. cerevisiae deletion strains, locus YNL322C, strain KRE1 (second series), stronger effect = lower value) of the same compound?
Answer: The normalized growth was 1.01.

Question: What about the normalized growth (S. cerevisiae deletion strains, locus YNL322C, strain KRE1, stronger effect = lower value) of the same compound?
Answer: The normalized growth was 0.997.

Question: And the normalized growth (S. cerevisiae deletion strains, locus YNR049C, strain mso1, stronger effect = lower value)?
Answer: Its normalized growth is 0.998.

Question: And the normalized growth (S. cerevisiae deletion strains, locus YNR052C, strain pop2, stronger effect = lower value)?
Answer: Its normalized growth is 0.985.

Question: What about the normalized growth (S. cerevisiae deletion strains, locus YOL012C, strain htz1) of the same compound?
Answer: Its normalized growth is 1.54.

Question: What about the normalized growth (S. cerevisiae deletion strains, locus YOL147C, strain pex11, stronger effect = lower value) of the same compound?
Answer: The normalized growth was 0.993.

Question: And the normalized growth (S. cerevisiae deletion strains, locus YOR001W, strain rrp6, stronger effect = lower value)?
Answer: The normalized growth was 1.02.

Question: What about the normalized growth (S. cerevisiae deletion strains, locus YOR061W, strain CKA2, stronger effect = lower value) of the same compound?
Answer: The normalized growth was 0.99.

Question: What about the normalized growth (S. cerevisiae deletion strains, locus YOR069W, strain VPS5, stronger effect = lower value) of the same compound?
Answer: The normalized growth was 0.993.

Question: And the normalized growth (S. cerevisiae deletion strains, locus YOR070C, strain gyp1, stronger effect = lower value)?
Answer: Its normalized growth is 0.994.

Question: What about the normalized growth (S. cerevisiae deletion strains, locus YOR080W, strain dia2, stronger effect = lower value) of the same compound?
Answer: The normalized growth was 0.998.

Question: What about the normalized growth (S. cerevisiae deletion strains, locus YOR083W, strain WHI5, stronger effect = lower value) of the same compound?
Answer: Its normalized growth is 1.02.

Question: And the normalized growth (S. cerevisiae deletion strains, locus YOR106W, strain vam3, stronger effect = lower value)?
Answer: The normalized growth was 1.02.

Question: What about the normalized growth (S. cerevisiae deletion strains, locus YOR136W, strain idh2, stronger effect = lower value) of the same compound?
Answer: The normalized growth was 0.986.

Question: What about the normalized growth (S. cerevisiae deletion strains, locus YOR144C, strain elg1, stronger effect = lower value) of the same compound?
Answer: The normalized growth was 0.992.

Question: And the normalized growth (S. cerevisiae deletion strains, locus YOR184W, strain ser1, stronger effect = lower value)?
Answer: The normalized growth was 0.992.

Question: What about the normalized growth (S. cerevisiae deletion strains, locus YOR231W, strain MKK1, stronger effect = lower value) of the same compound?
Answer: Its normalized growth is 0.969.

Question: And the normalized growth (S. cerevisiae deletion strains, locus YOR265W, strain rbl2, stronger effect = lower value)?
Answer: Its normalized growth is 1.

Question: And the normalized growth (S. cerevisiae deletion strains, locus YOR270C, strain vph1, stronger effect = lower value)?
Answer: Its normalized growth is 1.01.

Question: And the normalized growth (S. cerevisiae deletion strains, locus YOR290C, strain snf2, stronger effect = lower value)?
Answer: Its normalized growth is 1.01.

Question: And the normalized growth (S. cerevisiae deletion strains, locus YOR316C, strain cot1, stronger effect = lower value)?
Answer: The normalized growth was 0.985.

Question: And the normalized growth (S. cerevisiae deletion strains, locus YPL051W, strain arl3, stronger effect = lower value)?
Answer: The normalized growth was 1.01.

Question: What about the normalized growth (S. cerevisiae deletion strains, locus YPL055C, strain LGE1, stronger effect = lower value) of the same compound?
Answer: The normalized growth was 0.991.

Question: And the normalized growth (S. cerevisiae deletion strains, locus YPL078C, strain atp4, stronger effect = lower value)?
Answer: Its normalized growth is 1.01.

Question: And the normalized growth (S. cerevisiae deletion strains, locus YPL106C, strain sse1, stronger effect = lower value)?
Answer: Its normalized growth is 1.03.

Question: What about the normalized growth (S. cerevisiae deletion strains, locus YPL240C, strain hsp82, stronger effect = lower value) of the same compound?
Answer: Its normalized growth is 0.998.

Question: What about the normalized growth (S. cerevisiae deletion strains, locus YPL256C, strain CLN2, stronger effect = lower value) of the same compound?
Answer: Its normalized growth is 0.94.

Question: And the normalized growth (S. cerevisiae deletion strains, locus YPR119W, strain clb2, stronger effect = lower value)?
Answer: The normalized growth was 0.993.

Question: What about the normalized growth (S. cerevisiae deletion strains, locus YPR141C, strain kar3, stronger effect = lower value) of the same compound?
Answer: The normalized growth was 0.986.

Question: And the normalized growth (S. cerevisiae deletion strains, locus YPR163C, strain tif3, stronger effect = lower value)?
Answer: Its normalized growth is 1.01.

Question: What about the normalized growth (S. cerevisiae deletion strains, locus YPR167C, strain met16, stronger effect = lower value) of the same compound?
Answer: Its normalized growth is 0.971.

Question: What about the normalized growth (S. cerevisiae deletion strains, strain wtn01, stronger effect = lower value) of the same compound?
Answer: Its normalized growth is 0.965.

Question: What about the normalized growth (S. cerevisiae strains, strain wild type, stronger effect = lower value) of the same compound?
Answer: The normalized growth was 0.995.
